The record followed here is the supplement of paper PMC11150407.

Structures are written as SMILES. Out of some 3,000 compounds screened, about 45 (2%) showed an effect of 50% or more. For the sample, strong results were picked, then their nearest neighbours and some compounds at random.

This assay has as its system MOLM1 and UCSD/AML1 (averaged). Kind of assay: cell viability relative to DMSO control (POC); higher = less growth inhibition. The conditions noted are these: 1 µM; 72 h. On the procedure: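 Primary viability screen in the 3q26 EVI1-high AML cell lines MOLM1 and UCSD/AML1, compounds at 1 uM for 72 h. ATP CellTiter-Glo read-out given as percent viable over DMSO control (POC), averaged over duplicates. This mapping covers the TimTec NDL-3000 natural derivative library, whose compounds are identified by TimTec catalogue codes (ST...).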
What is called cell viability is a read-out of living cells in per cent, often relative to untreated cells. As to `CCOC(=O)C1=C(N)Oc2c(c(=O)oc3ccccc23)C1c1ccc(Cl)c(Cl)c1` (stereo not given), the cell viability came out at 37.7%.
The result for `CCOC(=O)C1=C(N)Oc2c(c(=O)oc3ccccc23)C1c1ccc(Cl)cc1Cl` (stereo not given) reads 104%; that for `CC(=O)OC1CCC2(C)C3CCC4(C)C(CC[C@]4(OC(C)=O)C(C)OC(C)=O)C3CC[C@H]2C1` (stereo not given in full), 109%.
With `CCOC(=O)C1=C(N)Oc2c(c(=O)oc3ccccc23)C1c1ccc(Br)cc1` (stereo not given), the cell viability came to 93%.
In the case of `O.O.OCC1CCCN2CCCCC12.[Cl][Cu][Cl]` (stereo not given), the cell viability was 110%.
The result for `Cc1ccc(C(c2c(O)c3ccccc3oc2=O)c2c(O)c3ccccc3oc2=O)cc1` reads 102%; that for `CCOC(=O)C1=C(N)Oc2c(c(=O)oc3ccccc23)C1c1cccc(Br)c1` (stereo not given), 103%.
For `OCC1N2CCC(CC2)C1(O)O` (stereo not given) the value was 32.3%; for `CN1C(=O)C(=Cc2ccc3c(c2)OCO3)C(=O)N(C)C1=O`, 111%.
The result for `COCCOC(=O)c1c(C)n(Cc2ccccc2Cl)c2ccc(O)cc12` reads 106%.
